MCL1 BIM primary: MCL1-BIM-BH3 interaction inhibition (human); Q07820; GST-MCL1 / FITC-Bim-BH3 fluorescence polarization; inhibition, % at 10.9 µM; 320,000 compounds, 0.68% hits; AID 2057;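 active = inhibition above the mean inhibition of all tested compounds plus 3 SD, set per campaign, cut at about 40% in these data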;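 also: higher means more loss of mP so more displacement of Bim peptide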
EBV gp42 block: EBV gp42 inhibition; inhibition, % (tested at 21.74 µM); Fluorescence polarization binding assay, mP read-out; 220,000 compounds, 0.42% hits; Q1HVG2; in the data active = inhibition above about 50%
Target sequence (Q1HVG2 whole entry, looked up): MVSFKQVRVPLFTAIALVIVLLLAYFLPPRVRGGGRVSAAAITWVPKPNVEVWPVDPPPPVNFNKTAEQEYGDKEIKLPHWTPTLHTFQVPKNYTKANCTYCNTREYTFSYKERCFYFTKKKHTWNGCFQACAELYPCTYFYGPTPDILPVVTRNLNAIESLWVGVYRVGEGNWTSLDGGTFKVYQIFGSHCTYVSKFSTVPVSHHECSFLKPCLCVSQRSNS
GLD-1 RNA inh: GLD-1-TGE RNA interaction inhibition (C. elegans); inhibition, % at 5.96 µM; Q17339; 320,000 compounds, 0.44% hits; purified GLD-1 + fluorescein TGE RNA, fluorescence polarization;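 active = percent inhibition above a per-plate cutoff, the plate mean of test compounds plus 3 SD, cut at about 30% in these data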
Target sequence (Q17339 whole entry, looked up): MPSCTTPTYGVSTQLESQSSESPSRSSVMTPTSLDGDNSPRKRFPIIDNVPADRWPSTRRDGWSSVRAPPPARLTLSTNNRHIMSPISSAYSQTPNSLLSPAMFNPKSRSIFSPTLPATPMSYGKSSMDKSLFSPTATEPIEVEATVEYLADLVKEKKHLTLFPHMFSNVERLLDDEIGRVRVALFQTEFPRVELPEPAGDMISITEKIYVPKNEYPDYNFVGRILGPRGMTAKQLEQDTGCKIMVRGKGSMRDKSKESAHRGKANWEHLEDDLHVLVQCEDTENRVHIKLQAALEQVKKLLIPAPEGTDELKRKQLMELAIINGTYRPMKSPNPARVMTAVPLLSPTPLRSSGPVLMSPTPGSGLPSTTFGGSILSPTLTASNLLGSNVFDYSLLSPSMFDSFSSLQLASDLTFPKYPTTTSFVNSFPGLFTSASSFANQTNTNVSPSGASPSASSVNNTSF
BCLXL inh: blocks human Bcl-xL binding to Bim BH3 peptide; Q07817; GST-Bcl-xL / FITC-Bim BH3 peptide fluorescence polarization; inhibition, % at 10.9 µM; 320,000 compounds, 0.7% hits;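 active = inhibition above the mean of all tested compounds plus 3 SD, cutoff set per campaign, cut at about 30% in these data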;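 also: inhibitors lower millipolarization by displacing the labeled peptide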
MEX-5 binding: C. elegans MEX-5 TCR-2 RNA binding activity | Q9XUB2 | MEX-5/FITC-TCR2 RNA binding, fluorescence polarization; stronger effect = lower value | activity score (negative = inhibition of binding), % at 10 µM | 300,000 compounds, 0.38% hits;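 active = inhibition past about -25% in most replicates, and total fluorescence under double the plate's negative control median, limit read from the data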
eLon inh: inhibits E. coli Lon protease; purified E. coli Lon protease, fluorescence polarization; inhibition, % at 7.94 µM; 360,000 compounds, 0.42% hits; in the data active = inhibition above about 13%, passing the limit was not always enough
BCLXL inh confirm: counter-screen for MCL1 inhibitors: confirmation of human Bcl-xL inhibitors; shares compounds with MCL1 BIM primary; GST-Bcl-xL / FITC-Bim BH3 peptide FP binding; inhibition, % at 10.9 µM; 1,700 compounds, 54% hits; AID 2166;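 active = inhibition above a cutoff equal to the mean inhibition of all tested compounds plus 3 SD, cut at about 30% in these data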
MCL1 BIM confirm: MCL1-BIM-BH3 interaction inhibition, confirmation; AID 2168; 1,700 compounds, 61% hits; shares compounds with MCL1 BIM primary; inhibition, % at 10.9 µM; GST-MCL1 / FITC-Bim-BH3 fluorescence polarization;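 active = inhibition above the average of all tested compounds plus 3 SD, cut at about 40% in these data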
Each line names hits and unclear results; the compound was inactive in the other large screens (follow-up assays come after a bar, where shown). An excerpt weighted towards active compounds, which were near 1.5% of everything screened.

CCCn1c(N)c(C(=O)CSc2nncs2)c(=O)[nH]c1=O	none (no result: EBV gp42 block, MEX-5 binding)
COc1ccc(S(=O)(=O)Nc2cc(SCC(=O)O)c(O)c3ccccc23)cc1	MEX-5 binding -53.1 (no result: MCL1 BIM primary, EBV gp42 block) | BCLXL inh confirm inactive
CCCCn1nnnc1C(c1ccccc1)N1CCN(c2ccc(C(F)(F)F)cc2[N+](=O)[O-])CC1 (centres undefined)	none (no result: MCL1 BIM primary, EBV gp42 block, GLD-1 RNA inh, BCLXL inh, MEX-5 binding)
CCN1c2ccccc2N(C)C1(C)c1ccccc1 (centres undefined)	MCL1 BIM primary 94.2, GLD-1 RNA inh 65.8, BCLXL inh 88.0 (no result: MEX-5 binding) | BCLXL inh confirm 61.3 | MCL1 BIM confirm 97.6
Cn1c(=O)c2c(nc(CCc3ccccc3)n2C)n(C)c1=O	none (no result: MCL1 BIM primary, EBV gp42 block, GLD-1 RNA inh, BCLXL inh, MEX-5 binding)
N=c1c(S(=O)(=O)c2ccc(Cl)cc2)cc2c(=O)n3ccccc3nc2n1C1CCCCC1	MEX-5 binding -46 (no result: EBV gp42 block)
O=C1NC(=Nc2ccc(Cl)cc2)/C(=C/c2ccco2)S1	MCL1 BIM primary 90.2, EBV gp42 block 61.7, BCLXL inh 58.7 | BCLXL inh confirm 37.7 | MCL1 BIM confirm 74.7
CCOC(=O)C1CN(S(C)(=O)=O)c2cc(CC(=O)OC)ccc2O1 (centres undefined)	none
COc1ccc(NC(=O)N(C)C[C@@H]2OCc3cn(nn3)CCCC(=O)N([C@H](C)CO)C[C@H]2C)cc1	none (no result: MCL1 BIM primary, EBV gp42 block, GLD-1 RNA inh, BCLXL inh, MEX-5 binding)
O=C(N/N=C/c1ccc(-c2ccccc2C(=O)O)o1)c1cccs1	MCL1 BIM primary 70.8 | BCLXL inh confirm 39.8 | MCL1 BIM confirm 72.9
C/C(O)=c1/ccc2cccc3nc(C)nc1c23	MCL1 BIM primary 61.2, EBV gp42 block 110.2, BCLXL inh 70.9, MEX-5 binding -41.3 | BCLXL inh confirm 62.4 | MCL1 BIM confirm 56.8
CCC1(c2ccccc2)CN(C)C1=O (centres undefined)	none (no result: MCL1 BIM primary, EBV gp42 block, GLD-1 RNA inh, BCLXL inh, MEX-5 binding)
Nc1nc(=S)c2ncn(C3OC(CO)C(O)C3O)c2[nH]1 (centres undefined)	MCL1 BIM primary 82.2 | BCLXL inh confirm inactive | MCL1 BIM confirm 46.7
C=CCn1ccc2c([N+](=O)[O-])cccc2c1=O	none
CC(=O)N1CCc2c(sc(NC(=O)CCS(=O)(=O)c3ccccc3)c2C(N)=O)C1	none (no result: EBV gp42 block)
N#C/C(=C\c1cccc([N+](=O)[O-])c1)C(=O)NCC1CCCO1 (centres undefined)	MCL1 BIM primary 50.1, BCLXL inh 60.9 | BCLXL inh confirm inactive | MCL1 BIM confirm inactive
O=C1CCCC(O)=C1N=Nc1cccc(C(=O)O)c1	MCL1 BIM primary 40.3 | BCLXL inh confirm inactive | MCL1 BIM confirm inactive
O=C(O)C1Nc2ccc(Br)cc2C2C=CCC12 (centres undefined)	MCL1 BIM primary 100.5, BCLXL inh 78.6, MEX-5 binding -29.7 (no result: EBV gp42 block) | BCLXL inh confirm 66.8 | MCL1 BIM confirm 107.0
Clc1cccc(Cl)c1C1Nc2cccc3cccc(c23)N1	none (no result: EBV gp42 block)
C[C@@H]1CN([C@@H](C)CO)C(=O)CCCn2cc(nn2)CO[C@H]1CN(C)S(=O)(=O)c1cn(C)cn1	none (no result: MCL1 BIM primary, EBV gp42 block, GLD-1 RNA inh, BCLXL inh, MEX-5 binding)
Cc1ccc(S(C)(=O)=O)cc1C(=O)OCC(=O)N(Cc1ccccc1)Cc1ccccc1	none (no result: EBV gp42 block, MEX-5 binding)
CC(OC(=O)c1ccc2ncsc2c1)C(=O)Nc1cccc(Cl)c1 (centres undefined)	none (no result: EBV gp42 block, MEX-5 binding)
CCOC(=O)c1c(OCC)[nH]c2c1cc(O)c1ccccc12	MCL1 BIM primary 41.5 | BCLXL inh confirm 55.9 | MCL1 BIM confirm 73.0
CCN(CC)CCN(Cc1cc2cc3c(cc2[nH]c1=O)OCCO3)C(=S)NC	none (no result: EBV gp42 block)
CC(C)(O)c1ccccc1CC[C@@H](SCC1(CC(=O)O)CC1)c1cccc(/C=C/c2ccc3ccc(Cl)cc3n2)c1	none (no result: EBV gp42 block)
COc1ccc(S(=O)(=O)NC(=O)C2(C)CCN2C(=O)Cc2cc(F)ccc2F)cc1 (centres undefined)	none (no result: MCL1 BIM primary, EBV gp42 block, GLD-1 RNA inh, BCLXL inh, MEX-5 binding)
CSc1nc(N(C)CCO)c2sc3nc(-c4ccco4)c4c(c3c2n1)CCC4	MCL1 BIM primary 75.1, EBV gp42 block 87.0 | BCLXL inh confirm 36.2 | MCL1 BIM confirm 75.9
Oc1ccc(/C=N/N2CCCCC2)c(O)c1O	MCL1 BIM primary 53.6, BCLXL inh 38.1, MEX-5 binding -28.6 (no result: EBV gp42 block) | BCLXL inh confirm inactive | MCL1 BIM confirm inactive
O=C(N/N=C/C=C\c1ccccc1[N+](=O)[O-])c1cccs1	none
N#CC1=C(N)C(C#N)(C#N)C2(CCC3(CC2)OCCO3)C2CC3(CC=C12)OCCO3 (centres undefined)	none
O=C(NNC(=O)c1sccc1-n1cccc1)c1ccccc1	none
CCNC(=S)N1CCCC(C(N)=O)C1 (centres undefined)	none
CCCCc1ccc(NC(=O)Nc2cc(C)nn2C)cc1	MCL1 BIM primary 68.0 (no result: EBV gp42 block) | BCLXL inh confirm inactive | MCL1 BIM confirm inactive
CC1C2C(c3ccccc3)N(C)C(=O)N(C)C2N(C)C(=O)N1C (centres undefined)	MCL1 BIM primary 55.4, BCLXL inh 55.2 | BCLXL inh confirm 38.0 | MCL1 BIM confirm 44.9
CCN(CC)c1ccc2c(-c3ccc(S(=O)(=O)O)cc3S(=O)(=O)[O-])c3ccc(=[N+](CC)CC)cc-3oc2c1	MCL1 BIM primary active, GLD-1 RNA inh 155.1, BCLXL inh active, MEX-5 binding inconclusive, eLon inh active (no result: EBV gp42 block) | BCLXL inh confirm active | MCL1 BIM confirm active
CCCn1c(SC(C)C(=O)NC2CCCC(C)C2C)n[nH]c1=O (centres undefined)	none (no result: MCL1 BIM primary, EBV gp42 block, GLD-1 RNA inh, BCLXL inh, MEX-5 binding)
CN(C)c1ccc(NC(=O)CSc2nnc(-c3ccco3)c(-c3ccco3)n2)cc1	none (no result: EBV gp42 block)
O=C(CSc1nnc(-c2ccco2)c(-c2ccco2)n1)Nc1ccccc1	MCL1 BIM primary 59.6, eLon inh 157.4 | BCLXL inh confirm 34.4 | MCL1 BIM confirm 83.2
CCN(CC)S(=O)(=O)c1ccc(N2CCOCC2)c(NC(=O)CC23CC4CC(CC(Br)(C4)C2)C3)c1	none
CCOC(=O)C1Nc2ccc(C)cc2C2C=CCC12 (centres undefined)	MCL1 BIM primary 50.8 (no result: EBV gp42 block) | BCLXL inh confirm inactive | MCL1 BIM confirm inactive
CCOC(=O)C(=O)c1c(-c2ccccc2)nc2ccccn12	none
COc1ccc(NC(=O)c2cc(-c3ccco3)nc3ccccc23)cc1S(=O)(=O)N1CCOCC1	MCL1 BIM primary 42.5 | BCLXL inh confirm 38.2 | MCL1 BIM confirm inactive
CCOc1ccc(S(=O)(=O)Nc2cc(S(=O)(=O)N3CCOCC3)ccc2OC)cc1	none (no result: EBV gp42 block, MEX-5 binding)
CCOC(=O)CN1C=C(c2ccc3ccccc3n2)C(C[N+](=O)[O-])c2ccccc21 (centres undefined)	MCL1 BIM primary 105.7, BCLXL inh 101.4, eLon inh 115.4 | BCLXL inh confirm 138.4 | MCL1 BIM confirm 171.6
CC(=O)Oc1cc2cccc(OC(C)=O)c(=O)c2c(OC(C)=O)c1OC(C)=O	MCL1 BIM primary 104.8, BCLXL inh 81.1, MEX-5 binding -61.3 | BCLXL inh confirm inactive | MCL1 BIM confirm inactive
COC(=O)c1ccccc1NC(=O)C/C(C)=N/NC(=O)Cc1ccc(Cl)cc1	MCL1 BIM primary 53.4 (no result: EBV gp42 block) | BCLXL inh confirm inactive | MCL1 BIM confirm inactive
O=C(CCCN1C(=O)/C(=C\c2ccco2)SC1=S)Nc1ccc(O)cc1C(=O)O	MCL1 BIM primary 71.1, BCLXL inh 39.5 (no result: EBV gp42 block) | BCLXL inh confirm 51.4 | MCL1 BIM confirm 77.5

From PubChem
